Read-out in experiment [1]: Interleukin-8 (IL8), CXCL8 (gene 3576)
In words: BSK_CASM3C_IL8: BioMAP Diversity Plus: CASM3C Assay for Interleukin-8 (IL8) Biomarker Activity (AID 2283042).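 Further: IL-8 protein level quantified by ELISA.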 The conditions noted are these: primary human coronary artery smooth muscle cells; actives raise or lower the signal.

Read-out in experiment [2]: Human Leukocyte Antigen - DR isotype (HLADR), HLA-DRA (gene 3122)
Kind of experiment: BSK_CASM3C_HLADR: BioMAP Diversity Plus: CASM3C Assay for Human Leukocyte Antigen - DR isotype (HLADR) Biomarker Activity (AID 2283043).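 Further: cell-surface HLA-DR protein level quantified by ELISA.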 The conditions noted are these: primary human coronary artery smooth muscle cells; actives raise or lower the signal.

Read-out in experiment [3]: Macrophage colony-stimulating factor (MCSF), CSF1 (gene 1435)
Kind of experiment: BSK_CASM3C_MCSF: BioMAP Diversity Plus: CASM3C Assay for Macrophage colony-stimulating factor (MCSF) Biomarker Activity (AID 2283044).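 Further: M-CSF protein amount quantified by ELISA after 24 h exposure.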 To be noted: primary human coronary artery smooth muscle cells; actives raise or lower the signal.

Read-out in experiment [4]: Low-density lipoprotein receptor (LDLR), LDLR (gene 3949)
In words: BSK_CASM3C_LDLR: BioMAP Diversity Plus: CASM3C Assay for Low-density lipoprotein receptor (LDLR) Biomarker Activity (AID 2283045).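 Further: LDLR protein level on the cell surface quantified by ELISA.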 The conditions noted are these: primary human coronary artery smooth muscle cells; actives raise or lower the signal.

Read-out in experiment [5]: Monocyte Chemoattractant Protein-1 (MCP1), CCL2 (gene 6347)
In words: BSK_CASM3C_MCP1: BioMAP Diversity Plus: CASM3C Assay for Monocyte Chemoattractant Protein-1 (MCP1) Biomarker Activity (AID 2283046).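 Further: MCP-1 level quantified by ELISA 24 h after dosing.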 To be noted: primary human coronary artery smooth muscle cells; actives raise or lower the signal.

Experiment [6] in a line: BSK_CASM3C_Proliferation: Cell Proliferation Assessment in the BioMAP Diversity Plus: CASM3C Assay (AID 2283047).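 Further: sulforhodamine B total protein stain as relative cell number at 560 nm; sub-confluent cells exposed 48 h before staining; fitted both ways against DMSO so gain or loss of cell number.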 The conditions noted are these: primary human coronary artery smooth muscle cells.
Read-out in experiment [7]: Monokine induced gamma interferon (MIG), CXCL9 (gene 4283)
In words: BSK_CASM3C_MIG: BioMAP Diversity Plus: CASM3C Assay for Monokine induced gamma interferon (MIG) Biomarker Activity (AID 2283048).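 Further: MIG protein level measured by ELISA.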 To be noted: primary human coronary artery smooth muscle cells; actives raise or lower the signal.

Read-out in experiment [8]: serum amyloid A (SAA), SAA1 (gene 6288)
Kind of experiment: BSK_CASM3C_SAA: BioMAP Diversity Plus: CASM3C Assay for serum amyloid A (SAA) Biomarker Activity (AID 2283049).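 Further: SAA protein level quantified by ELISA.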 The conditions noted are these: primary human coronary artery smooth muscle cells; actives raise or lower the signal.

The nature of experiment [9]: BSK_CASM3C_SRB: Viability Assessment in the BioMAP Diversity Plus: CASM3C Assay (AID 2283050).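 Further: total protein by SRB staining as cytotoxicity measure in parallel cultures; cells exposed to compound for 24 h.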 The conditions noted are these: primary human coronary artery smooth muscle cells.
Read-out in experiment [10]: Thrombomodulin, THBD (gene 7056)
Kind of experiment: BSK_CASM3C_Thrombomodulin: BioMAP Diversity Plus: CASM3C Assay for Thrombomodulin Biomarker Activity (AID 2283051).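 Further: thrombomodulin protein level measured by ELISA 24 h after dosing.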 To be noted: primary human coronary artery smooth muscle cells; actives raise or lower the signal.

Read-out in experiment [11]: Tissue Factor, F3 (gene 2152)
Kind of experiment: BSK_CASM3C_TissueFactor: BioMAP Diversity Plus: CASM3C Assay for Tissue Factor Biomarker Activity (AID 2283052).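 Further: cell surface tissue factor protein level read by ELISA.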 The conditions noted are these: primary human coronary artery smooth muscle cells; actives raise or lower the signal.

Read-out in experiment [12]: Interferon-gamma inducible Protein 10 (IP10), CXCL10 (gene 3627)
Kind of experiment: BSK_hDFCGF_IP10: BioMAP Diversity Plus: hDFCGF Assay for Interferon-gamma inducible Protein 10 (IP10) Biomarker Activity (AID 2283053). To be noted: primary human foreskin fibroblasts; actives raise or lower the signal. The essentials: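 ELISA read-out of IP-10 (CXCL10) from primary human skin fibroblasts, 24 h after compound addition. Gain or loss of signal versus DMSO baseline, bidirectional curve fitting.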

Read-out in experiment [13]: Urokinase-type plasminogen activator receptor (uPAR), PLAUR (gene 5329)
Kind of experiment: BSK_CASM3C_uPAR: BioMAP Diversity Plus: CASM3C Assay for Urokinase-type plasminogen activator receptor (uPAR) Biomarker Activity (AID 2283054).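 Further: cell-surface uPAR protein level quantified by ELISA.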 To be noted: primary human coronary artery smooth muscle cells; actives raise or lower the signal.

Read-out in experiment [14]: Vascular cell adhesion molecule 1 (VCAM1), VCAM1 (gene 7412)
In words: BSK_CASM3C_VCAM1: BioMAP Diversity Plus: CASM3C Assay for Vascular cell adhesion molecule 1 (VCAM1) Biomarker Activity (AID 2283055).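 Further: VCAM-1 protein level quantified by ELISA on the cells.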 The conditions noted are these: primary human coronary artery smooth muscle cells; actives raise or lower the signal.

Read-out in experiment [15]: Collagen III, COL3A1 (gene 1281)
Kind of experiment: BSK_hDFCGF_CollagenIII: BioMAP Diversity Plus: hDFCGF Assay for Collagen III Biomarker Activity (AID 2283056). The conditions noted are these: primary human foreskin fibroblasts; actives raise or lower the signal. The essentials: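 ELISA read-out of collagen III from human skin fibroblast cultures sampled 24 h post-dosing. Values were derived by bidirectional fitting relative to the DMSO vehicle control.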

Read-out in experiment [16]: Epidermal growth factor receptor (EGFR), EGFR (gene 1956)
In words: BSK_hDFCGF_EGFR: BioMAP Diversity Plus: hDFCGF Assay for Epidermal growth factor receptor (EGFR) Biomarker Activity (AID 2283057). To be noted: primary human foreskin fibroblasts; actives raise or lower the signal. The procedure, abridged:
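ELISA readout of EGFR on human dermal fibroblasts (primary foreskin cells), 24 h post-dosing; bidirectional curve fit vs DMSO baseline, gain or loss of signal scored.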

Read-out in experiment [17]: Macrophage colony-stimulating factor (MCSF), CSF1 (gene 1435)
Kind of experiment: BSK_hDFCGF_MCSF: BioMAP Diversity Plus: hDFCGF Assay for Macrophage colony-stimulating factor (MCSF) Biomarker Activity (AID 2283060). The conditions noted are these: primary human foreskin fibroblasts; actives raise or lower the signal. The procedure, abridged: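 Primary human foreskin fibroblasts dosed with chemical; 24 h later, M-CSF quantified by ELISA; curves fitted in both directions vs DMSO negative control.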

Experiment [18] in a line: BSK_hDFCGF_SRB: Viability Assessment in the BioMAP Diversity Plus: hDFCGF Assay (AID 2283061).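 Further: cells exposed to compound for 24 h before the read.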 To be noted: primary human foreskin fibroblasts. The essentials: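 Readout is SRB absorbance at 560 nm, reflecting total protein in parallel cultures of human foreskin fibroblasts harvested 24 h after chemical dosing. Activity was fitted bidirectionally relative to DMSO.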
Read-out in experiment [19]: Interleukin-8 (IL8), CXCL8 (gene 3576)
In words: BSK_hDFCGF_IL8: BioMAP Diversity Plus: hDFCGF Assay for Interleukin-8 (IL8) Biomarker Activity (AID 2283058). The conditions noted are these: primary human foreskin fibroblasts; actives raise or lower the signal. The procedure, abridged: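 Cells used are human skin primary fibroblasts. Chemical is added, cultures run 24 h, then IL-8 is quantified by ELISA, and gain or loss versus DMSO control is fitted in both directions.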

The nature of experiment [20]: BSK_hDFCGF_Proliferation: Cell Proliferation Assessment in the BioMAP Diversity Plus: hDFCGF Assay (AID 2283059).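 Further: curves fitted for both rise and fall of signal versus DMSO baseline.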 To be noted: primary human foreskin fibroblasts. The procedure, abridged:
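Primary human foreskin fibroblasts, sub-confluent; […]; 10% TCA fix, 0.1% SRB stain, A560 total protein. Gain/loss fitted bidirectionally vs DMSO control.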

The source made the active and inactive calls. How the source made its calls: active means hit-call score of the fitted dose curve at least 0.9, where 1 is the maximum; inactive means score below 0.9.

What is called AC50 is the concentration at which the activity in the assay is half-maximal.

Consider `CN(C)C(=O)C1(N2CCCCC2)CCN(CC[C@@]2(c3ccc(Cl)c(Cl)c3)CN(C(=O)c3ccccc3)CCO2)CC1`, for which the AC50 in experiment [1] was 32.4 µM (active); in [2] it was 18.1 µM (active); in [3] it was 31.3 µM (active); in experiment [4] it was 4.45 µM (active); in experiment [5] it was 28.6 µM (active); in experiment [6] it was 15.7 µM (active). In addition, the AC50 in experiment [7] was 29.9 µM (active); in [8] it was 33.3 µM (active); in experiment [9], 27.2 µM (active); in experiment [10], 34.7 µM (active); in [11] it was 31 µM (active); in experiment [12], 27.2 µM (active). For the same compound, the AC50 in [13] was 24.4 µM (active); in experiment [14], 30 µM (active); in experiment [15], 25.4 µM (active); in [16], 9.57 µM (active); in [17], 20.8 µM (active); in experiment [18], 13.3 µM (active).
Take `O=c1ccc2ccccc2o1`: the result in [1], in experiment [2], in [3], in experiment [4], in [5] and in experiment [6] was inactive. For the same compound, the outcome in experiment [7], in experiment [9], in experiment [10], in experiment [11], in experiment [12] and in [13] was inactive. Moreover, the result in experiment [14], in experiment [15], in [16], in experiment [19] and in experiment [18] was inactive. In addition, in [8], the AC50 was 0.148 µM (active).
In the case of `NCc1cccc(C2CCN(C(=O)c3ccc(C#Cc4ccccc4F)o3)CC2)c1`, the AC50 is 34.7 µM (active) in experiment [1]; 13.3 µM (active) in [2]; 28.4 µM (active) in [3]; 35.3 µM (active) in [4]; 22.3 µM (active) in experiment [6]; 34 µM (active) in experiment [7]. For the same compound, the AC50 is 27.7 µM (active) in experiment [8]; 16 µM (active) in [9]; 4.76 µM (active) in experiment [10]; 8.64 µM (active) in [12]; 30.7 µM (active) in experiment [13]; 15.9 µM (active) in experiment [14]. Also, the half-maximal activity concentration (AC50) in [15] was 5.12 µM (active); in experiment [16], 12.6 µM (active); in experiment [19], 11.9 µM (active); in experiment [20] it was 5.81 µM (active); in experiment [17] it was 7.78 µM (active); in experiment [18], 10.1 µM (active). Besides, the outcome in [5] and in [11] was inactive.
For `O=C=NCCCCCCN=C=O`, the outcome in experiment [1], in experiment [2], in [3], in experiment [4], in [5] and in experiment [6] was inactive. Further, the outcome in experiment [7], in [8], in experiment [9], in experiment [10], in experiment [11] and in experiment [12] was inactive. The result in experiment [13], in experiment [14], in [15], in experiment [16] and in experiment [18] was inactive.
Take `CC[C@@H]1C[C@H](N(Cc2cc(C(F)(F)F)cc(C(F)(F)F)c2)C(C)=O)c2cc(C(F)(F)F)ccc2N1C(=O)OC(C)C`: the outcome in experiment [1], in [2], in [3], in experiment [5], in [7] and in experiment [8] was inactive. Besides, the outcome in [9], in [10], in [11], in experiment [13], in [14] and in experiment [15] was inactive. The outcome in experiment [16], in [19], in [20], in [17] and in experiment [18] was inactive. Further, the AC50 is 1.22 µM (active) in experiment [4], 1.37 µM (active) in [6] and 1.22 µM (active) in experiment [12].
`CCCCOC(=O)c1ccc(O)cc1`: the outcome in experiment [1], in experiment [2], in experiment [3], in experiment [4], in experiment [5] and in experiment [6] was inactive. Further, the outcome in experiment [7], in experiment [8], in [9], in experiment [10], in [11] and in experiment [12] was inactive. Besides, the result in experiment [13], in [14], in experiment [15], in experiment [16] and in experiment [18] was inactive.

These data come from PubChem BioAssay (EPA / NIEHS).
